Read-out in assay [1]: Vascular cell adhesion molecule 1 (VCAM1), VCAM1 (gene 7412)
In words: BSK_4H_VCAM1: BioMAP Diversity Plus: 4H Assay for Vascular cell adhesion molecule 1 (VCAM1) Biomarker Activity (AID 2283033).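 As to outcome: cell-surface VCAM-1 protein measured by ELISA.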 The settings on record: primary human endothelial cells (HUVEC); actives raise or lower the signal. The procedure, abridged:
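Primary human umbilical vein endothelial cells were exposed to chemicals for 24 h, after which VCAM-1 was quantified by ELISA. Responses were fitted bidirectionally against DMSO as negative control and activity baseline.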

Read-out in assay [2]: Interferon-gamma inducible Protein 10 (IP10), CXCL10 (gene 3627)
As to the kind of experiment: BSK_BE3C_IP10: BioMAP Diversity Plus: BE3C Assay for Interferon-gamma inducible Protein 10 (IP10) Biomarker Activity (AID 2283034). Particulars: primary human bronchial epithelial cells; actives raise or lower the signal. A digest of the protocol: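 Human primary bronchial epithelial cells were exposed to chemicals for 24 hours, after which IP-10 levels were measured by ELISA. Data were fitted bidirectionally against DMSO, which served as the negative control and activity baseline.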

Read-out in assay [3]: Monokine induced gamma interferon (MIG), CXCL9 (gene 4283)
As to the kind of experiment: BSK_BE3C_MIG: BioMAP Diversity Plus: BE3C Assay for Monokine induced gamma interferon (MIG) Biomarker Activity (AID 2283035).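 As to outcome: MIG protein measured by ELISA in BE3C cultures after 24 h of dosing.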 The settings on record: primary human bronchial epithelial cells; actives raise or lower the signal. The procedure, abridged: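 MIG level was determined by ELISA after 24 h chemical treatment of primary human bronchial epithelial cells. Values were fitted bidirectionally with DMSO as the negative control and activity baseline.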

Read-out in assay [4]: Transforming growth factor beta 1 (TGFb1), TGFB1 (gene 7040)
In words: BSK_BE3C_TGFb1: BioMAP Diversity Plus: BE3C Assay for Transforming growth factor beta 1 (TGFb1) Biomarker Activity (AID 2283036). The settings on record: primary human bronchial epithelial cells; actives raise or lower the signal. A digest of the protocol:
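Human primary bronchial epithelial cells (BE3C system) were dosed with chemical and TGF-b1 levels measured by ELISA at 24 h. Activity was fitted bidirectionally relative to DMSO negative control as baseline.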

Read-out in assay [5]: urokinase plasminogen activator (uPA), PLAU (gene 5328)
In words: BSK_BE3C_uPA: BioMAP Diversity Plus: BE3C Assay for urokinase plasminogen activator (uPA) Biomarker Activity (AID 2283038).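 As to outcome: uPA protein level quantified by ELISA in cell cultures; uPA read one day after compound addition.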 The settings on record: primary human bronchial epithelial cells; actives raise or lower the signal. A digest of the protocol: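 ELISA for uPA on human primary bronchial epithelial cultures 24 h post-treatment, gain or loss against DMSO. Parallel SRB staining (0.1% after 10% TCA fixation, 560 nm) assessed overt cytotoxicity.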

Read-out in assay [6]: Urokinase-type plasminogen activator receptor (uPAR), PLAUR (gene 5329)
As to the kind of experiment: BSK_BE3C_uPAR: BioMAP Diversity Plus: BE3C Assay for Urokinase-type plasminogen activator receptor (uPAR) Biomarker Activity (AID 2283039).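 As to outcome: cells exposed to compound for one day before measurement.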 The settings on record: primary human bronchial epithelial cells; actives raise or lower the signal. The procedure, abridged: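 Primary human bronchial epithelial cells were dosed with chemical and harvested 24 h later; uPAR was quantified by ELISA. Activity was fitted bidirectionally against DMSO as negative control and baseline.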

Read-out in assay [7]: Interleukin-6 (IL6), IL6 (gene 3569)
As to the kind of experiment: BSK_CASM3C_IL6: BioMAP Diversity Plus: CASM3C Assay for Interleukin-6 (IL6) Biomarker Activity for (AID 2283040). Particulars: primary human coronary artery smooth muscle cells; actives raise or lower the signal.

Read-out in assay [8]: Tissue plasminogen activator (tPA), PLAT (gene 5327)
In words: BSK_BE3C_tPA: BioMAP Diversity Plus: BE3C Assay for Tissue plasminogen activator (tPA) Biomarker Activity (AID 2283041).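 As to outcome: tPA level quantified by ELISA one day after compound addition.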 The settings on record: primary human bronchial epithelial cells; actives raise or lower the signal. The procedure, abridged: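 Human primary bronchial epithelial cells were dosed with chemical and tPA biomarker levels measured by ELISA 24 hours later. Activity was fitted bidirectionally against DMSO as negative control and baseline.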

Read-out in assay [9]: Interleukin-8 (IL8), CXCL8 (gene 3576)
In words: BSK_CASM3C_IL8: BioMAP Diversity Plus: CASM3C Assay for Interleukin-8 (IL8) Biomarker Activity (AID 2283042).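 Also: IL-8 protein level quantified by ELISA.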 The settings on record: primary human coronary artery smooth muscle cells; actives raise or lower the signal.

Read-out in assay [10]: Human Leukocyte Antigen - DR isotype (HLADR), HLA-DRA (gene 3122)
In words: BSK_CASM3C_HLADR: BioMAP Diversity Plus: CASM3C Assay for Human Leukocyte Antigen - DR isotype (HLADR) Biomarker Activity (AID 2283043).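 Also: cell-surface HLA-DR protein level quantified by ELISA.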 The settings on record: primary human coronary artery smooth muscle cells; actives raise or lower the signal.

Read-out in assay [11]: Macrophage colony-stimulating factor (MCSF), CSF1 (gene 1435)
In words: BSK_CASM3C_MCSF: BioMAP Diversity Plus: CASM3C Assay for Macrophage colony-stimulating factor (MCSF) Biomarker Activity (AID 2283044).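 Also: M-CSF protein amount quantified by ELISA after 24 h exposure.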 Particulars: primary human coronary artery smooth muscle cells; actives raise or lower the signal.

Read-out in assay [12]: Low-density lipoprotein receptor (LDLR), LDLR (gene 3949)
In words: BSK_CASM3C_LDLR: BioMAP Diversity Plus: CASM3C Assay for Low-density lipoprotein receptor (LDLR) Biomarker Activity (AID 2283045).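 Also: LDLR protein level on the cell surface quantified by ELISA.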 Particulars: primary human coronary artery smooth muscle cells; actives raise or lower the signal.

Read-out in assay [13]: Monocyte Chemoattractant Protein-1 (MCP1), CCL2 (gene 6347)
As to the kind of experiment: BSK_CASM3C_MCP1: BioMAP Diversity Plus: CASM3C Assay for Monocyte Chemoattractant Protein-1 (MCP1) Biomarker Activity (AID 2283046).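 Also: MCP-1 level quantified by ELISA 24 h after dosing.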 The settings on record: primary human coronary artery smooth muscle cells; actives raise or lower the signal.

The nature of assay [14]: BSK_CASM3C_Proliferation: Cell Proliferation Assessment in the BioMAP Diversity Plus: CASM3C Assay (AID 2283047).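 Also: sulforhodamine B total protein stain as relative cell number at 560 nm; sub-confluent cells exposed 48 h before staining; fitted both ways against DMSO so gain or loss of cell number.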 Particulars: primary human coronary artery smooth muscle cells.
Read-out in assay [15]: Monokine induced gamma interferon (MIG), CXCL9 (gene 4283)
As to the kind of experiment: BSK_CASM3C_MIG: BioMAP Diversity Plus: CASM3C Assay for Monokine induced gamma interferon (MIG) Biomarker Activity (AID 2283048). The settings on record: primary human coronary artery smooth muscle cells; actives raise or lower the signal.

Read-out in assay [16]: serum amyloid A (SAA), SAA1 (gene 6288)
As to the kind of experiment: BSK_CASM3C_SAA: BioMAP Diversity Plus: CASM3C Assay for serum amyloid A (SAA) Biomarker Activity (AID 2283049).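 Also: SAA protein level quantified by ELISA.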 The settings on record: primary human coronary artery smooth muscle cells; actives raise or lower the signal.

Assay [17] is described as follows: BSK_CASM3C_SRB: Viability Assessment in the BioMAP Diversity Plus: CASM3C Assay (AID 2283050).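 Also: total protein by SRB staining as cytotoxicity measure in parallel cultures.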 The settings on record: primary human coronary artery smooth muscle cells.
Read-out in assay [18]: Thrombomodulin, THBD (gene 7056)
In words: BSK_CASM3C_Thrombomodulin: BioMAP Diversity Plus: CASM3C Assay for Thrombomodulin Biomarker Activity (AID 2283051).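 Also: thrombomodulin protein level measured by ELISA 24 h after dosing.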 Particulars: primary human coronary artery smooth muscle cells; actives raise or lower the signal.

Read-out in assay [19]: Tissue Factor, F3 (gene 2152)
As to the kind of experiment: BSK_CASM3C_TissueFactor: BioMAP Diversity Plus: CASM3C Assay for Tissue Factor Biomarker Activity (AID 2283052).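 Also: cell surface tissue factor protein level read by ELISA.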 Particulars: primary human coronary artery smooth muscle cells; actives raise or lower the signal.

Calls of active or inactive are those of the source. The calls were made as follows: active = hit-call score of the fitted dose curve at least 0.9, where 1 is the maximum; inactive = score below 0.9.

In the case of `COC(=O)c1sccc1S(=O)(=O)NC(=O)Nc1nc(C)nc(OC)n1`, the result in assay [1], in assay [2], in assay [3], in assay [4], in [5] and in assay [6] was inactive. The outcome in assay [7], in assay [8], in [9], in [10], in assay [11] and in assay [12] was inactive. For the same compound, the result in assay [13], in [14], in assay [15], in [16], in [17] and in assay [18] was inactive. In addition, the outcome in [19] was inactive.

The term AC50 denotes the midpoint of the concentration-response curve, whichever way the signal moves. Consider `O=C(Nc1ccc2[nH]ccc2c1)c1cc2cc(F)ccc2n1Cc1cccc(F)c1`, for which the AC50 in assay [1] is 8.66 µM (active); in [2], 8.41 µM (active); in [3] it was 8.22 µM (active); in assay [6] it was 6.74 µM (active); in assay [7], 33.5 µM (active); in [8], 5.75 µM (active). Besides, the AC50 is 23.6 µM (active) in [9]; 17.8 µM (active) in assay [10]; 33.7 µM (active) in assay [11]; 14.6 µM (active) in assay [12]; 31.6 µM (active) in assay [13]; 21.1 µM (active) in assay [14]. Besides, the concentration at half-maximal activity (AC50) in [15] is 31.2 µM (active); in [16] it was 36.7 µM (active); in [17] it was 28.1 µM (active); in assay [18], 33 µM (active); in assay [19], 20 µM (active). Besides, the result in [4] and in assay [5] was inactive.

With `CCCCCCCCc1ccc(O)cc1`, the half-maximal activity concentration (AC50) in [1] was 33.2 µM (active); in assay [2], 31.9 µM (active); in [3], 37.7 µM (active); in assay [4], 30.5 µM (active); in assay [5], 32.7 µM (active); in assay [6], 32.5 µM (active). Besides, the AC50 in assay [7] was 20.1 µM (active); in assay [8], 25 µM (active); in assay [9], 30.1 µM (active); in assay [10] it was 20.1 µM (active); in [11], 31.9 µM (active); in assay [12] it was 20.1 µM (active). In addition, the AC50 in [13] was 27.8 µM (active); in assay [14], 31.5 µM (active); in assay [15], 31.2 µM (active); in [16], 36.1 µM (active); in [17], 30.9 µM (active); in [18], 34.6 µM (active). Moreover, the half-maximal activity concentration (AC50) in assay [19] is 28.7 µM (active).

`Nc1cccc2ccccc12`: the outcome in assay [1], in assay [3], in assay [4], in [5], in [6] and in assay [7] was inactive. Further, the outcome in [8], in assay [9], in [10], in assay [11], in [13] and in assay [14] was inactive. The outcome in assay [15], in assay [16], in [17] and in assay [19] was inactive. Moreover, the concentration at half-maximal activity (AC50) was 20 µM (active) in assay [2], 12.6 µM (active) in assay [12] and 15.2 µM (active) in [18].

The values above are taken from PubChem BioAssay (EPA / NIEHS).
